The values that follow come from the supplement of paper PMC3334620.

In all, about 33,000 sequences were measured (“E-score (-0.5 to 0.5)”: median about -0.041, highest 2% from about 0.37 on). The sample holds the highest values, similar sequences and a random draw of the others, so the mix is not that of the screen.

This assay addresses T1, Ecm22 (UniProt Q05958).
T1 sequence: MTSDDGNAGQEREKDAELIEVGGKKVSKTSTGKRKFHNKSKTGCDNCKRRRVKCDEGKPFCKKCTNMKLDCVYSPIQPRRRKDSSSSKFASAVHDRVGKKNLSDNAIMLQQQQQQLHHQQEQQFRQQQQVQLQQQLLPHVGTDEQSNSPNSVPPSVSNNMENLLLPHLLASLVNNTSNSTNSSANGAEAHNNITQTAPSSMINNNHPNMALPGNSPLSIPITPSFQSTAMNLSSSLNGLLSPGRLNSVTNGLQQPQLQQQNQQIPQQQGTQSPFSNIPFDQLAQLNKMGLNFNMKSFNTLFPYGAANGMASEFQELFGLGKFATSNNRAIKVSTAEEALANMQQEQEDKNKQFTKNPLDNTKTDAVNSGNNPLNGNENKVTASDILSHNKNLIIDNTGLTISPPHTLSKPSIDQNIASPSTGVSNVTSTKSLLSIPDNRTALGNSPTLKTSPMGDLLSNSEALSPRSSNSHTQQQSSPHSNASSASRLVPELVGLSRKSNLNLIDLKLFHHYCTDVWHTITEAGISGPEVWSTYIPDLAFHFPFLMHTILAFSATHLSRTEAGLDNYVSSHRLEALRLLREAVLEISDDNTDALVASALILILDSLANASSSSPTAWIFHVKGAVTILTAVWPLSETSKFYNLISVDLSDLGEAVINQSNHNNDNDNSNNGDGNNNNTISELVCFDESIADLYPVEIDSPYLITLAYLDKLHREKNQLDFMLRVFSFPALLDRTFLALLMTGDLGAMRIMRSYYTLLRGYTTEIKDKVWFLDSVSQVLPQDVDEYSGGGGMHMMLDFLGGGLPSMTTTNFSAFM
The assay can be described thus: PBM E-score (8-mer binding enrichment) (E-score (-0.5 to 0.5)); higher = stronger / more preferred TF binding. Particulars: protein concentration: 200 nM; construct: GST-full length. The method, then: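 Universal 'all 10-mer' protein binding microarrays (Agilent AMADID 015681) probed with GST-tagged S. cerevisiae TFs (full-length or DBD) made by in vitro transcription/translation (PURExpress), about 100-200 nM. Bound TF was detected with fluorescent anti-GST. Each ungapped 8-mer (which stands for itself and its reverse complement) is scored by the PBM enrichment score (E-score), a modified Wilcoxon-Mann-Whitney statistic from -0.5 to +0.5, computed with the Universal PBM Analysis Suite. Scale: above 0.35 generally sequence-specific binding.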
For CAGAACGA, the “PBM E-score” value came to 0.379.
GATTCGTA: the “PBM E-score” value stood at 0.45.
Regarding CAGGGTGA, the “PBM E-score” value worked out at -0.192.
On to TAACGAAA, for which the “PBM E-score” value was 0.296.
As for CCGTATTA, the figure is 0.316; as for CACGTAAG, 0.0432; as for AGTATTTA, -0.0192.
For CGTTTGGC the value was 0.394; for AACGAATA, 0.371; for CGTATACC, 0.469.
For CAGCGTCG the value was 0.0918; for ACCCTACC, -0.0742.
On to AGGGTTAA, for which the “PBM E-score” value was -0.0692.
Take ATGCAGAC: the “PBM E-score” value came out at -0.0112.
For AGTACGTC the value was 0.0542.
For AAGTACGT the value was 0.171; for AAGGTACC, -0.0364; for CGTTTACC, 0.435.
On to AGCAGGGC, for which the “PBM E-score” value is -0.0233.
As for CTCGTGGA, the figure is -0.0176.
Turning to GTCGCAGA, the “PBM E-score” value stood at 0.123.
For AGTAAACG the value was 0.427; for AGCGAGGA, 0.265; for CGGCCATC, -0.22.
As for AGATGAAG, the figure is -0.13; as for CGCGTAAG, 0.165.
For ATGTCGTC the value was 0.0394; for ACCGATTG, 0.115.
Regarding GTTTCGAA, the “PBM E-score” value was -0.00209.
For the sequence CTTACGAC, the “PBM E-score” value is 0.394.
As for ATCTTTTC, the “PBM E-score” value is -0.0858.
Take AACGAGGG: the “PBM E-score” value worked out at 0.439.
Regarding GCGACGCA, the “PBM E-score” value is 0.173.
For GACCAGGC the value was -0.228; for ATTCCGAC, -0.0388; for GTCCCCCA, -0.157.
In the case of CTACGGGC, the “PBM E-score” value amounted to -0.0464.
As for CTTACCTA, the figure is -0.117; as for AGTTTAGC, -0.19.
As to ATACGGTG, the “PBM E-score” value is 0.388.
As for CACGACTG, the figure is 0.0526; as for TCATACAA, -0.115; as for GGGTCGGA, 0.135.
As for AACGAACA, the figure is 0.409.
As for AACTGCAG, the figure is -0.0539.
In the case of ATCGTATG, the “PBM E-score” value is 0.438.
AACGATCA: the “PBM E-score” value turned out to be 0.346.
Take GTGACAGA: the “PBM E-score” value is -0.0918.
As for GCGTATCA, the “PBM E-score” value came out at 0.114.
For CCGTATGA the value was 0.396; for CGGACGAG, -0.0963.
For ATCGAGAG the value was 0.0766.
For the sequence ATTCTATA, the “PBM E-score” value was -0.00057.
As to GCACGGTA, the “PBM E-score” value was -0.0289.
For the sequence TAATACCA, the “PBM E-score” value is 0.0168.
For TATGCAGA the value was 0.0611; for AATACGCT, 0.121.
As for GAGCGAGA, the “PBM E-score” value was found to be 0.377.
As for AGGCTTTA, the figure is -0.133; as for GGTTCGAA, 0.182; as for ATGGAACG, 0.402.
For AAGCCGTC the value was -0.0956.
Take GTCGTTAA: the “PBM E-score” value was 0.427.
As for AGTACACG, the figure is 0.238; as for TTCAAGAA, 0.0932; as for CTACGGTA, 0.0823.
On to GGCATTCA, for which the “PBM E-score” value was -0.0839.
For GGATACGA the value was 0.45.
As for ATCGTTCC, the figure is 0.478; as for AACCCTTG, -0.0616; as for CGAGTCAC, 0.106.
As to AGTCGTAT, the “PBM E-score” value was determined as 0.46.
For ACGTACGT the value was 0.245.
For ACGAGATG the value was 0.365.
Consider AGGAGGAT, for which the “PBM E-score” value amounted to -0.157.
For the sequence CGGTCGGA, the “PBM E-score” value was 0.0409.
Take AACTTGGT: the “PBM E-score” value was 0.0861.
As for CAGGAACC, the figure is -0.171.
Take ACTCATGC: the “PBM E-score” value is -0.0706.
For ACACGGTC, the “PBM E-score” value was -0.0081.
For ATAACGAC, the “PBM E-score” value stood at 0.203.
On to CAAACGTA, for which the “PBM E-score” value came to 0.186.
As for AGCGCTGC, the figure is -0.158.
Take GGAACGTA: the “PBM E-score” value was 0.353.
As to ACCGACGT, the “PBM E-score” value is 0.329.
As to TGTATAAA, the “PBM E-score” value was 0.172.
Take ACCCGTCT: the “PBM E-score” value was -0.0476.
As for GTCGTTTA, the figure is 0.491.
For ACGACAAC the value was 0.366; for CCAACGAG, 0.093; for AGACGAAT, 0.0921.
For ATTCTCGA the value was 0.168.
For GCGTACCA, the “PBM E-score” value was found to be 0.273.
For AAGAGGCT the value was -0.268.
